# Screening results from PubChem.
# beta cell repl: inducers of MIN6 beta-cell proliferation, primary screen, ATP luminescence, uHTS; MIN6 cells proliferation, ATPlite luminescence, 48 h; cells starved in 0.2% serum; 100% = growth in 10% serum; proliferation, % at 10 µM; 330,000 compounds, 0.29% hits; AID 2380, 2010;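 active = compounds whose signal lies at least 3.5 SD above the mean of all wells on their plate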;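 note: 0% = DMSO-treated cells in low-serum medium and 100% = 10% serum control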
# H9c2 protect: cardioprotection against H2O2-induced cell death, primary screen, uHTS, H9c2 cells, ATPLite luminescence; H9c2 cardiomyocytes, H2O2 injury protection, 2 h; protection from H2O2 cell death, % at 20 µM; 360,000 compounds, 0.63% hits;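 active = compounds giving at least 50% protection of heart cells from peroxide-induced death in the single-dose screen, raw or plate-pattern-corrected value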;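 note: 0% = DMSO wells with peroxide and 100% = DMSO wells without peroxide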
# ABCB6 inh MLPCN: ABCB6 transporter inhibitors, primary screen, K562-ABCB6 cells, flow cytometry, MLPCN library; AID 602162, 2011; ATP-binding cassette sub-family B member 6 (Homo sapiens), Q9NP58; K562-ABCB6 porphyrin accumulation, 1 h; hits give low values; 360,000 compounds, 0.19% hits; fluorescence ratio to DMSO, % at 10 µM;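 active = fluorescence ratio to DMSO below 75%, the collection mean minus 3 SD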;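 note: signal is porphyrin accumulated inside mitochondria; 100% equals median channel fluorescence of DMSO control wells; lower ratio means ABCB6 inhibition with less porphyrin fluorescence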
# Target sequence (Q9NP58 whole entry, looked up): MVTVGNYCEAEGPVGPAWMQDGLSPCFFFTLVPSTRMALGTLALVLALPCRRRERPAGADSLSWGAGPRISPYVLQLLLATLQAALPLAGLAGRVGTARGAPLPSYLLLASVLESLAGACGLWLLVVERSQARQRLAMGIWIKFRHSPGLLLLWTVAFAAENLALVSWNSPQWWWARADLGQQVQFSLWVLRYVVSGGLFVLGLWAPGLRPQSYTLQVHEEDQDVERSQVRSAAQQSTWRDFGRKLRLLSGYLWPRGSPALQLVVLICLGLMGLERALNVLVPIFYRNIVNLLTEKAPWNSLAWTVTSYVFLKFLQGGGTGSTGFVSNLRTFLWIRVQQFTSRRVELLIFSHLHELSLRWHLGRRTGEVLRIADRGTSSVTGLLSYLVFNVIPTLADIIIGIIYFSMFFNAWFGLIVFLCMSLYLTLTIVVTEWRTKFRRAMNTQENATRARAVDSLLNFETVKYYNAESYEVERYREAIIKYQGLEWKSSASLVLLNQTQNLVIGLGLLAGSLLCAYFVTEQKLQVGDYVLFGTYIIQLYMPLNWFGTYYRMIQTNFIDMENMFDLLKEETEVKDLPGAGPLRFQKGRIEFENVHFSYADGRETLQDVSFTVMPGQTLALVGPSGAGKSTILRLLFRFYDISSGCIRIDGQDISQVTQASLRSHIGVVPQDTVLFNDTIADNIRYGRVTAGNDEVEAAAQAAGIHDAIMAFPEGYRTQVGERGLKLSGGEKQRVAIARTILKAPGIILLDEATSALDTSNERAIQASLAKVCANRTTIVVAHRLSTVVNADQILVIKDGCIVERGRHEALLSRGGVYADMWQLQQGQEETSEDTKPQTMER
# hiPSC survival: enhancers of single-cell hiPSC survival, primary screen, ATPlite luminescence. 100% = ROCK inhibitor wells, 0% = DMSO. survival enhancement, % at 20 µM. 360,000 compounds, 0.044% hits. AID 602274, 2012; in the data active = survival enhancement above about 18%;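 note: cells exposed to compounds for 16 hours before the ATP read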
# Myeloid diff MLP: induction of myeloid progenitor differentiation, primary screen, cell-based, flow cytometry, MLPCN library; calls only at 10 µM; ER-HoxA9 myeloid progenitors, lysozyme-GFP differentiation; 360,000 compounds, 1% hits;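 active = normalized GFP-positive differentiation at or above the plate's own cutoff, the solvent-only control mean plus 3 SD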;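 note: cells exposed to compound for four days before flow analysis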
# ABCB6 inh CP1: ABCB6 transporter inhibitors, confirmation, K562-ABCB6 cells, flow cytometry, cherry pick 1; shares compounds with ABCB6 inh MLPCN; K562-ABCB6 porphyrin accumulation, 1 h; hits give low values; ratio response (% of DMSO), % at 10 µM; 700 tested, under 10 active; AID 602430, 2012;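 active = repeat-averaged ratio response below 75% of DMSO, the collection mean minus 3 SD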;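 note: median porphyrin fluorescence at 575 nm with 488 nm excitation from mitochondria; lower ratio means less porphyrin signal so ABCB6 inhibition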
# Myeloid diff: inducers of myeloid progenitor differentiation, confirmation, cell-based, GFP/Mac1 flow cytometry, cherry pick 01; AID 651706, 2012; ER-HoxA9 myeloid progenitors, GFP/Mac1 double-positive flow; shares compounds with Myeloid diff MLP; 2,300 compounds, 2% hits; calls only;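 active = share of green or green-and-red cells above 9 and 9% in run 1 or 4 and 3% in run 2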
# GFP autofluor: compound fluorescence in myeloid differentiation counter-screen | shares compounds with Myeloid diff MLP | 2,300 compounds, 7.4% hits | fluorescence response, % (concentration not given with the values) | ER-HoxA9 myeloid progenitors, no estrogen, GFP autofluorescence flow cytometry; vehicle wells 0%, positive control 100%;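 active = over 5% cells positive for green fluorescent reporter, or over 2% positive for both it and APC stain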;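 note: range taken on the double positive population between DMSO and positive control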
# * = called active by the depositor; i = inactive; ? = inconclusive; / = no result given; + = active, no number. In the library only some 2.2% were active in any assay of this set; here they are far more common.
SMILES,beta cell repl,H9c2 protect,ABCB6 inh MLPCN,hiPSC survival,Myeloid diff MLP,Myeloid diff,GFP autofluor,others
CCOC(=O)Cc1csc(NC(=O)c2sc3nc4ccc(CC)cc4cc3c2N)n1,-4,4,179,1,i,i,3,
COc1ccc(C(=O)NNC(=O)c2ccccn2)cc1,-6,-10,99,-4,i,/,/,
COc1cccc(C=Nc2cccc3c(=O)[nH][nH]c(=O)c23)c1O,-2,-27,102,-3,+,i,0,
O=C(NCCN1C(=O)S/C(=C\c2ccccc2F)C1=O)C1=COCCO1,2,-6,106,0,?,/,/,
Cc1ccc(S(=O)(=O)N(Cc2cc3cccc(C)c3[nH]c2=O)c2ccccc2)cc1,-2,4,96,-2,+,i,0,
COc1ccc(N(CC(=O)Nc2cc(OC)ccc2OC)S(C)(=O)=O)cc1,-2,12,100,-2,i,i,0,
NC(=O)NC(Cc1ccccc1)c1ccccc1 (configuration not stated),0,-2,100,0,+,i,0,
O=C(Nc1ccncc1)c1cccc(S(=O)(=O)N2CCN(c3ccc(F)cc3)CC2)c1,0,-21,100,0,i,i,1,
CCOC(=O)C1CCN(c2cc3c(cc2NC(=O)c2ccccc2F)n(C)c(=O)n3C)CC1,0,20,95,0,i,/,/,
O=C(/C=C/c1cccs1)NCc1ccc2c(c1)OCO2,-2,-2,94,0,i,/,/,
O=C1CN(C(=O)COC(=O)CCSc2ccccc2Cl)c2ccccc2N1,1,5,96,-2,+,i,0,
CCCc1nc2c3ccccc3ccn2c1Cc1ccc(OC)cc1C,/,0,157,-3,+,+,1,
Cc1ccc(C)c(N(CC(=O)NC2CCCC2)C(=O)c2cc3cc4cc(C)ccc4nc3s2)c1,-3,10,94,-1,i,/,/,
CC(C)(C)c1ccccc1NC(=O)c1cc(-c2ccncc2)nc2ccccc12,-2,16,105,-1,i,i,0,
c1coc(CNC2C3CC4CC(C3)CC2C4)c1 (configuration not stated),0,1,89,5,i,i,0,
O=C(CNC(=O)OCc1ccccc1)NC1CCCCCCC1,-1,-1,99,0,+,i,0,
CC(C)(C)NS(=O)(=O)c1cccc2nsnc12,-1,/,/,/,/,/,/,
O=C(COC(=O)c1cccnc1Cl)Nc1ccc2c(c1)OCCO2,-3,-7,101,1,+,i,0,
NC(=O)CC(NC(=O)Cc1cccc2ccccc12)c1ccc(N2CCC(N3CCCC3)CC2)c([N+](=O)[O-])c1 (configuration not stated),-4,18,99,-3,i,/,/,
CS(=O)(=O)NCCSCc1ccco1,0,3,91,-2,i,i,1,
CCN(CC)CCNC(=O)CCc1nnc2ccc(N3CCC(C)CC3)nn12,-2,0,99,-1,i,/,/,ABCB6 inh CP1=103
N#Cc1nc(-c2cccs2)oc1NCc1ccco1,-1,3,100,0,i,i,0,
CC(C)(C)c1ccc(-c2noc(CCC(=O)NCC3CCCO3)n2)cc1 (configuration not stated),-6,-17,62*,-2,i,i,0,ABCB6 inh CP1=99
O=c1ccc(S(=O)(=O)N2CCCC2)cn1Cc1nc(-c2ccc(F)cc2)no1,2,6,99,0,i,/,/,
COc1ccc(OC)c(NC(=O)CNC(=O)c2ccc([N+](=O)[O-])cc2)c1,2,-3,98,-1,i,i,0,
SMILES,beta cell repl,H9c2 protect,ABCB6 inh MLPCN,hiPSC survival,Myeloid diff MLP,Myeloid diff,GFP autofluor,others
Cc1cc(C)n(-c2cc(N3CCN(S(=O)(=O)c4ccc(Br)cc4)CC3)ccc2[N+](=O)[O-])n1,0,-4,98,5,i,i,0,
N#CCCn1cc(/C=N/NC(=O)c2ccncc2)c(-c2ccccc2)n1,-1,-1,98,-2,i,/,/,
COc1ccc(-c2cc(-c3cc(OC)ccc3O)[nH]n2)cc1,-1,-3,98,-2,i,i,1,
CCCCCN(C(=O)CCC(=O)OCc1ccccc1C)c1c(N)n(CCCC)c(=O)[nH]c1=O,-3,4,97,0,i,/,/,
O=C(/C=C/c1cccc(C(F)(F)F)c1)Nc1cccc(C(F)(F)F)c1,-4,-20,102,-1,i,i,0,
O=C(c1cc(-c2ccccc2Cl)nc2ccccc12)N1CCN(c2ccccn2)CC1,-3,-9,95,0,i,i,4,
CC(C)=CCC/C(C)=C/CNC(=O)C[C@H]1C[C@H](C(=O)N2CCCCC2)[C@@]2(C)c3[nH]c4ccc(Cl)cc4c3CCN2C1=O,/,-17,100,2,+,i,0,
CCOc1ccc(C(=O)C[n+]2ccccc2C)cc1,0,3,97,-1,i,/,/,
CC1Cc2c([nH]c(=O)n(-c3ccccc3)c2=O)O1 (configuration not stated),/,-2,107,0,i,i,0,
Cc1cccc2nc(COc3ccc4ccccc4c3Br)cn12,-6,-7,103,0,i,/,/,
C=CCN1C(=O)C(O)(CC(=O)c2ccc(OC)cc2OC)c2cc(Br)ccc21 (configuration not stated),-1,-2,89,-5,i,i,0,
COc1ccc(NC2=C(NC(C)=O)C(=O)c3ccccc3C2=O)cc1,0,-12,95,-1,+,+,0,
COc1ccc(NC(=O)C2Cc3c(-c4cccc(C(N)=O)c4)ccnc3O2)cc1OC (configuration not stated),/,17,96,1,i,/,/,ABCB6 inh CP1=98
CCn1c(C(=O)N2CCCC(C(=O)NCCc3ccc(C)cc3)C2)cc2sccc21 (configuration not stated),-3,2,98,-2,i,i,0,
CC(=O)c1cccc(-c2ccnc3c2CC(C(=O)Nc2ccc(F)c(Cl)c2)O3)c1 (configuration not stated),/,-8,94,-4,i,/,/,ABCB6 inh CP1=100
CCC(C)N1CCN(C(=O)C2CCN(S(=O)(=O)c3c(C)noc3/C=C/c3ccco3)CC2)CC1 (configuration not stated),-6,2,103,0,?,/,/,
